Among the data in PubChem BioAssay AID1852 (Sanford-Burnham Center for Chemical Genomics, 2009) are inhibition values, retold here.

About 1,100 (44%) of roughly 2,500 compounds were called active.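 Rule for the calls: active = inhibition above 50% at 4 µM in the single-point screen; inactive = inhibition of 50% or less.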 So high a share suggests a set chosen from earlier hits. Some of the results follow.

The assay is described as follows: blockers of TNF-a NF-kB luciferase induction – cell-based, HEK293T NF-kB-Luc, luminescence, selectivity assay for NOD1/NOD2 signaling inhibitor project, primary screen (AID 1852). The conditions noted are these: TNF-a induced, 14 h, at 4 µM, stronger effect = higher value.
Consider `CC(Oc1ccc(Br)cc1)c1nc2c3ccccc3nc(=S)n2[nH]1` (stereo unspecified), for which the inhibition is 101% (active). For the compound `Cc1ccc(C)c(NC(=O)CSc2nc3nc(-c4cccs4)cc(C(F)(F)F)c3c(=O)[nH]2)c1`, the inhibition was 86.9% (active).

Take `COc1ccc(C(C(=O)NC2CCCCC2)N(C(=O)CCl)c2ccc(OC)cc2)cc1` (stereo unspecified): the inhibition is 40.2% (inactive).

Turning to `CC[C@@H](C)[C@H](NC(=O)OC(C)(C)C)c1nnc(S(=O)(=O)Cc2cc(C)ccc2C)o1`, the inhibition was 38.2% (inactive). The value for `O=C(N/N=C/c1ccccn1)c1cc(-c2ccc(Br)cc2)nc2ccccc12` was 105% (active); that for `COc1cccc(C(=O)/C=C/Nc2ccc(S(=O)(=O)Nc3cccc(C(C)=O)c3)cc2)c1` was 46.2% (inactive); that for `Cn1c(SCC(=O)N2CCCc3ccccc32)nc2ccccc2c1=O` was 43.4% (inactive). The value for `NC(=O)c1ccc(N2CCN(S(=O)(=O)c3ccccc3)CC2)c([N+](=O)[O-])c1` was 5.1% (inactive); that for `COCCn1c(C)cc(C(=O)CSc2ncnc3sc4c(c23)CCC4)c1C` was 14.2% (inactive); that for `CC(C)c1ccc(S(=O)(=O)/N=C2\C=C(NS(=O)(=O)c3ccccc3)C(=O)c3ccccc32)cc1` was 103% (active). Turning to `CCN1C/C(=C/c2cccc([N+](=O)[O-])c2)C(=O)/C(=C/c2cccc([N+](=O)[O-])c2)C1`, the inhibition is 106% (active). For `CCCCCCc1cc2cc(S(=O)(=O)c3ccc(F)c(Cl)c3)c(=O)oc2cc1O`, the inhibition was 38.7% (inactive). With `COc1ccc(/C=N/NC(=O)c2ccc(Br)o2)cc1Cn1cc([N+](=O)[O-])cn1`, the inhibition was -16% (inactive). For the compound `O=C(Nc1nc(-c2cccs2)cs1)c1ccc(S(=O)(=O)N2CCCC2)cc1`, the inhibition was 83.9% (active). The figure for `Cc1cc(C(=O)COc2cccnc2[N+](=O)[O-])c(C)n1Cc1cccs1` is 38.6% (inactive). The figure for `O=C(NC(NC(=S)Nc1ccc(Cl)cc1Cl)C(Cl)(Cl)Cl)c1cccc([N+](=O)[O-])c1` (stereo unspecified) is 95.7% (active). On to `O=C(Nc1nccs1)c1sc2cc(Cl)ccc2c1Cl`, for which the inhibition is 103% (active).

Consider `Cc1ccc2nc(-c3ccc4c(c3)OCCO4)cn2c1`, for which the inhibition was 51.3% (active). Take `O=C(Nc1ccc(Br)c2ccccc12)c1ccc2ccccc2c1O`: the inhibition was 42.5% (inactive). The value for `Cc1cc(SCC(=O)OC/C(O)=C(\C#N)c2nc3ccccc3[nH]2)c(C)cc1Br` was 59.5% (active); that for `CCOC(=O)COc1ccc2ccccc2c1/C=C/[N+](=O)[O-]` was 27.3% (inactive).

With `CCc1ccc(S(=O)(=O)/N=C2\C=C(Nc3ccc(C(=O)O)cc3)C(=O)c3ccccc32)cc1`, the inhibition was 49.3% (inactive). Consider `CC1CC(=O)N(c2ccc(NCCc3ccccc3)c([N+](=O)[O-])c2)C1=O` (stereo unspecified), for which the inhibition was -4.9% (inactive). On to `CC(C)c1noc2ncc(C(=O)c3cc(Cl)cc(Cl)c3O)cc12`, for which the inhibition is 60.1% (active). In the case of `CN(C)c1ccnc2sc3c(=O)n(Cc4ccccc4)cnc3c12`, the inhibition was 69.1% (active). Regarding `C/C(=N\NC(=O)c1ccccc1F)c1ccccn1`, the inhibition is 49.5% (inactive). The figure for `S=C(NCCc1ccccc1)Nc1cccc2cnccc12` is 69.1% (active). As for `CCSCCc1nnc(NC(=O)Nc2cccc(C(F)(F)F)c2)s1`, the inhibition is 7.5% (inactive). In the case of `Nc1ncncc1-c1ccc2ccccc2c1`, the inhibition was 16.7% (inactive). The figure for `CCOC(=O)C1=C(Cc2ccc(C)cc2)C(=O)c2ccccc2C1=O` is 61.3% (active). The figure for `CC(C)(C)c1ccc(/C=N/Nc2ccc(C(=O)O)cc2)cc1` is -61% (inactive). On to `Cc1nnc(Sc2nc3ccccc3o2)c2ccccc12`, for which the inhibition was 45.3% (inactive). The value for `COc1ccc(-c2cc(C(F)(F)F)nc(S(=O)(=O)CCCC(=O)Nc3cccnc3Cl)n2)cc1OC` was 88.1% (active); that for `Cn1nc([N+](=O)[O-])nc1Sc1cccc2cccnc12` was 31.7% (inactive); that for `COc1ccc(NC(=O)c2ccc(-c3ccccc3)cc2)cc1NS(=O)(=O)c1ccc(F)cc1` was 59.9% (active). On to `CC(C)(C)c1ccc(-c2noc(CCC(=O)NCc3ccco3)n2)cc1`, for which the inhibition was 44.3% (inactive). For the compound `Cc1c(CCC(=O)O)c(=O)oc2cc(OCc3ccccc3Br)ccc12`, the inhibition was 75.3% (active). The figure for `COC(=O)/C(=C\c1cc(OC)c(OC)c(OC)c1)c1nc2ccccc2[nH]1` is -13.3% (inactive); for `O=C(/C(=C/c1ccc(Cl)cc1)c1nc2ccccc2[nH]1)c1ccccc1` it is 107% (active); for `COc1cccc(C(C)NC(=O)Nc2ccccc2Cl)c1` (stereo unspecified) it is 37.3% (inactive). With `Cc1ccnc(NC(=O)Nc2ccc3c(c2)N(C)C(=O)CS3)c1`, the inhibition is -55.6% (inactive). `COc1ccc2cc3c(N)nn(C(=O)c4cccc(F)c4)c3nc2c1`: the inhibition is 79.2% (active). `O=C(Nc1ccc(N2CCN(C(=O)c3ccc(Cl)cc3)CC2)cc1)c1ccc2c(c1)OCCO2`: the inhibition was 86.8% (active). For `Cc1ccc(NC(=O)C2CCN(c3ncnc4c3nc3n4CCCCC3)CC2)cc1Cl`, the inhibition is 31.7% (inactive).

As for `Cc1ccc(-n2c(C)c([N+](=O)[O-])c3ccc(O)c(CN(C)C)c32)cc1`, the inhibition was 66.1% (active). `CCn1c(=O)c([N+](=O)[O-])c(N2CCN(Cc3ccc4c(c3)OCO4)CC2)c2ccccc21`: the inhibition was 38.9% (inactive). With `Cc1ccc(NC(=O)CSc2nn(-c3ccccc3)c(=S)s2)cc1S(=O)(=O)N(C)C`, the inhibition was 72.3% (active).

Regarding `CCOc1ccc(-c2csc3ncn(-c4ccc(OC)cc4)c(=O)c23)cc1`, the inhibition is 44% (inactive). For the compound `CC(=O)c1ccc(N2CCN(S(=O)(=O)c3ccc4c(c3)CC(C)N4C(C)=O)CC2)cc1` (stereo unspecified), the inhibition was 47.2% (inactive). The figure for `CN(Cc1nccs1)C(=O)c1cc(COc2cccc3cnccc23)on1` is 66.3% (active); for `CC(C)(C)c1cc(NC(=O)CCl)n(-c2ccccc2)n1` it is 52.2% (active). With `Cc1ccccc1NC(=O)COC(=O)c1ccc(S(C)(=O)=O)c([N+](=O)[O-])c1`, the inhibition is 13% (inactive).

As for `COc1cc(/C=C2\CC(C(C)(C)C)C/C(=C\c3cc(OC)c(OC)c(OC)c3)C2=O)cc(OC)c1OC` (stereo unspecified), the inhibition is 87.2% (active).

With `c1ccc(CN2CCN(c3ncnc4c3[nH]c3ccccc34)CC2)cc1`, the inhibition was 73.4% (active). In the case of `Cc1ccc(NC(=O)Cc2cc(C(=O)O)c3ccccc3n2)c(C)c1`, the inhibition was 25.2% (inactive).

`O=C(CN1CCc2cc3c(cc2C1)OCCCO3)Nc1c(F)cccc1F`: the inhibition is -3.8% (inactive). For `CC1(C)CC(N2CCN(C(c3ccccc3)c3ccccc3)CC2)=CC(=[N+]2CCCCC2)C1`, the inhibition is 80.1% (active). The figure for `C=CCn1nc([N+](=O)[O-])nc1Sc1cccc2cccnc12` is 95.9% (active); for `CC(/C=C/c1ccccc1)=N/NC(=O)c1cc([N+](=O)[O-])cc([N+](=O)[O-])c1` it is 102% (active); for `C/C(=N\NC(=O)c1nnn(-c2nonc2N)c1CN(C)c1ccccc1)c1ccccn1` it is -26.2% (inactive). Turning to `Cc1ccc(C(=O)c2cnc3cc4c(cc3c2S(=O)(=O)c2ccccc2)OCCO4)cc1`, the inhibition is -56.6% (inactive). The figure for `Oc1nc(Nc2ccc(Cl)cc2Cl)sc1/C=C1\C=Nc2ccccc21` is 5.6% (inactive); for `COc1ccccc1C(=O)Nc1nc2ccccc2[nH]1` it is 82.8% (active); for `NC(=O)C1CCN(c2ccc(S(=O)(=O)N3CCC(Cc4ccccc4)CC3)cn2)CC1` it is 32.5% (inactive). The value for `O=C(Nc1ccc(C(F)(F)F)cc1)C1CCN(S(=O)(=O)c2ccc(N3CCCC3=O)cc2)CC1` was 63.7% (active); that for `CC1=CCCC(C)(C)C1/C=C/C(C)=N/NC(=O)c1ccncc1` (stereo unspecified) was 59.7% (active); that for `CC(=O)Nc1ccc2nc(NC(=O)c3ccc([N+](=O)[O-])o3)sc2c1` was 18.3% (inactive). `CCOC(=O)C(=Cc1ccc(OCc2ccc([N+](=O)[O-])cc2)c(OC)c1)C(=O)OCC`: the inhibition was 11.6% (inactive). The value for `O=C(Nc1nc(-c2ccccn2)cs1)c1ccc(Cl)s1` was 19.4% (inactive). With `C[C@@H](C(=O)NCCc1ccccc1)N1C(=O)N2CCc3c([nH]c4ccccc34)[C@@]2(C)C1=O`, the inhibition was 38.1% (inactive). The figure for `O=C(CCl)N(Cc1ccccc1)c1ccccc1` is 89.7% (active); for `Cc1ccccc1N(Cc1cc(=O)[nH]c2ccccc12)C(=O)CCl` it is 105% (active). Regarding `CCC1Sc2ccc(S(=O)(=O)Nc3ccc(OC)c(OC)c3)cc2NC1=O` (stereo unspecified), the inhibition is 51.8% (active). On to `O=c1cc(C(F)(F)F)[nH]c2ccc(C(F)(F)F)cc12`, for which the inhibition was 73.1% (active).

As for `COc1ccc(OC)c(Nc2nc(N)nc(CCl)n2)c1`, the inhibition is 54.9% (active). Turning to `CC(C)(C)OC(=O)CNC(=O)c1[nH]cnc1C(=O)NC1CCN(C(=O)OC(C)(C)C)CC1`, the inhibition is -15.2% (inactive).

As for `Cc1ccc(Cc2cnc(N3C(=N)SC(c4ccccc4)C3=O)s2)cc1` (stereo unspecified), the inhibition was 99.6% (active).

Consider `NC(=O)c1c(NC(=O)c2ccc([N+](=O)[O-])o2)sc2c1CCCC2`, for which the inhibition is -24.9% (inactive). Consider `COc1cc(OC)c(OC)cc1/C=C/C(=O)c1ccc(NS(=O)(=O)c2ccc(C)cc2)cc1`, for which the inhibition was 70.3% (active). As for `CCCCN(CC)c1nc(-c2ccncc2)nc2ccccc12`, the inhibition is 34.7% (inactive). For the compound `CCC(=O)N1c2ccc(S(=O)(=O)N3CCN(c4ccc([N+](=O)[O-])cc4)CC3)cc2CC1C` (stereo unspecified), the inhibition is 26.6% (inactive).

`CCc1ccc(-c2cc(C)no2)cc1S(=O)(=O)NCCCN1CCN(c2ccccc2)CC1`: the inhibition is 28.3% (inactive). The figure for `COc1cccc(N(C(=O)CCl)C(C(=O)NCCc2ccccc2)c2cccs2)c1` (stereo unspecified) is 81.5% (active); for `CCCCNC(=O)c1sc(=S)n2c1[nH]c(=O)c1ccccc12` it is 69.9% (active); for `O=C1c2ccccc2S(=O)(=O)N1Cc1nc2ccccc2s1` it is 53.2% (active).

In the case of `CC(Nc1ncnc2ccccc12)c1ccccc1` (stereo unspecified), the inhibition is 83.3% (active).

With `COc1cc(Nc2nc3ccccc3nc2NS(=O)(=O)c2ccc([N+](=O)[O-])cc2)cc(OC)c1OC`, the inhibition is 84.6% (active). In the case of `O=C(NC(c1ccc(Cl)cc1)c1c(O)ccc2ccccc12)c1ccccc1` (stereo unspecified), the inhibition is 78.3% (active). The figure for `Cc1nc2c(Br)cc(Br)cc2cc1O` is 8.1% (inactive); for `Cc1cc(/C=C2\SC(=S)N(C)C2=O)c(C)n1-c1ccc(O)cc1` it is 24.7% (inactive); for `Cc1nc([N+](=O)[O-])c(Br)n1Cc1ccc(Cl)c(Cl)c1` it is 7.2% (inactive).

The term inhibition denotes the change of the read-out against control, counted positive when it falls.
